Here are results for 36 compounds from PubChem BioAssay (NCI).

Compounds without any hit were thinned out: in the full panel of roughly 79,000, 15% have a hit. A number with no mark means an inactive call. The source made the active and inactive calls. Cut-off read from the data, not from the text of the source: active = growth inhibition above about 70%; inactive = the rest.

A short description of experiment [1]: NCI Yeast Anticancer Drug Screen. Data for the rad50 strain (AID 155).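 Note: 0% = growth of vehicle-only cultures of the same strain.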 Conditions: S. cerevisiae rad50 strain growth inhibition; at 50.0 µM; stronger effect = higher value. Summed up: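 Genetically altered yeast (DNA repair pathway); compound treatment; growth inhibition vs vehicle ctrl.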
The nature of experiment [2]: NCI Yeast Anticancer Drug Screen. Data for the mec2-1 strain (AID 157). Conditions: S. cerevisiae mec2-1 strain, at 50.0 µM, stronger effect = higher value. The method, boiled down: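 Strain: mec2-1 (DNA repair/cell cycle alteration). Compound exposure, then growth measured; inhibition expressed relative to vehicle.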
Experiment [3] can be described thus: NCI Yeast Anticancer Drug Screen. Data for the sgs1 mgt1 strain (AID 161).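 Note: 0% = growth of cultures given vehicle only.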 Conditions: S. cerevisiae sgs1 mgt1 strain, at 50.0 µM, stronger effect = higher value. The method, boiled down: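 Test agents were incubated with a DNA-repair-mutant yeast strain. Growth was then read and compared against vehicle-treated controls.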
Experiment [4] in a line: NCI Yeast Anticancer Drug Screen. Data for the cln2 rad14 strain (AID 165).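 Note: 0% = growth equal to vehicle treated cultures.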 Conditions: S. cerevisiae cln2 rad14 strain, at 50.0 µM, stronger effect = higher value. The method, boiled down: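 Compounds are applied to the cln2 rad14 yeast strain, and growth is then compared with that of vehicle-treated cultures to give inhibition.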
A short description of experiment [5]: NCI Yeast Anticancer Drug Screen. Data for the bub3 strain (AID 167). Conditions: S. cerevisiae bub3 mutant strain, at 50.0 µM, stronger effect = higher value. The method, boiled down: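 Yeast carrying a defined mutation is treated with each compound, and growth is compared with that of vehicle-exposed cells to give inhibition.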
Experiment [6] in a line: NCI Yeast Anticancer Drug Screen. Data for the mlh1 rad18 strain (AID 175). Conditions: S. cerevisiae mlh1 rad18 strain growth inhibition; at 50.0 µM; stronger effect = higher value. Summed up: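 Read-out is yeast growth inhibition, calculated against vehicle-only controls. The compound was applied to a strain engineered with DNA damage repair alterations.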

In the case of `Nc1c(Cl)ncnc1NCCCCCO`, the growth inhibition in experiment [1] was -5.35%; in experiment [2], -4%; in experiment [3] it was -8.75%; in experiment [4], -23.7%; in experiment [5], -6.95%; in experiment [6], -1.95%.

On to `CC(=O)O[C@@H]1[C@H]2[C@@H](OC(=O)c3ccccc3)[C@@H](C)C[C@]2(O)[C@H](OC(C)=O)[C@@]2(C)[C@@H]3CC(C)(C)C(=O)[C@]3(OC(C)=O)C[C@@]12C`, for which the growth inhibition in experiment [1] is 25%; in experiment [2] it was 31.1%; in experiment [3], 6.4%; in experiment [4], 5.3%; in experiment [5] it was 15.2%; in experiment [6], 39.4%.

As for `C=CCOc1cc(NC(=S)c2ccoc2C)ccc1OC`, the growth inhibition in experiment [1] was -17.4%; in experiment [2], -3.15%; in experiment [3], -10%; in experiment [4], -2.7%; in experiment [5], -3.35%; in experiment [6], -52.9%.

For the compound `COC(=O)C(C(=O)c1ccccc1)c1ccccc1` (stereo unspecified), the growth inhibition in experiment [1] is 30.6%; in experiment [2], 16.9%; in experiment [3], 9.5%; in experiment [4], 6.35%; in experiment [5], 8.4%; in experiment [6], 38.7%.

For `CC(=O)NS(=O)(=O)c1ccc(NC(=O)CCC(=O)O)cc1`, the growth inhibition in experiment [1] was -8.95%; in experiment [2], -20.4%; in experiment [3], 2.4%; in experiment [4], 7.2%; in experiment [5], 9.1%; in experiment [6], 4%.

`CCOC(=O)C1=C(C)N(Cc2ccccc2)C2(O)C1=CC(=O)C(Cl)=C2Cl` (stereo unspecified): the growth inhibition in experiment [1] is 72.8% (active); in experiment [2], 45.5%; in experiment [3] it was 46.8%; in experiment [4], 54.9%; in experiment [5], 49.5%; in experiment [6], 42.4%.

As to `COC(=O)CCC(=O)Nc1ccccc1C(F)(F)F`, the growth inhibition is -8.55% in experiment [1]; 5.3% in experiment [2]; 7.65% in experiment [3]; 3.2% in experiment [4]; 8.45% in experiment [5]; 1% in experiment [6].

For the compound `Cc1nccn1C(C)c1ccccc1` (stereo unspecified), the growth inhibition in experiment [1] was -9.8%; in experiment [2], -19.9%; in experiment [3], -16.2%; in experiment [4] it was -95.3%; in experiment [5], 0.35%; in experiment [6] it was -25.4%.

`Cc1ccc(N=Nc2ccc(C)cc2NC(=O)/C=C/c2ccccc2)cc1`: the growth inhibition in experiment [1] is -21.5%; in experiment [2] it was -34.5%; in experiment [3], 6.65%; in experiment [4], 8.4%; in experiment [5], -6.35%; in experiment [6], -8.65%.

`O=C(O)Cn1cc(I)c(=O)c(I)c1`: the growth inhibition is -40.4% in experiment [1]; -43.7% in experiment [2]; -7.2% in experiment [3]; 3.15% in experiment [4]; -10.3% in experiment [5]; -28% in experiment [6].

Take `CC(/C=N/N(C)C)=N\N(C)C`: the growth inhibition in experiment [1] was -3.75%; in experiment [2], 5.3%; in experiment [3], -5.65%; in experiment [4], -60.4%; in experiment [5], 32.2%; in experiment [6] it was -21.4%.

For the compound `CCCCCCCCCC1OCC(COCC)O1` (stereo unspecified), the growth inhibition in experiment [1] was -2.6%; in experiment [2] it was -9%; in experiment [3] it was 7.5%; in experiment [4], -17.4%; in experiment [5] it was 14.8%; in experiment [6] it was -7.15%.

Consider `Cc1[nH]c(=O)[nH]c(=O)c1NC=O`, for which the growth inhibition in experiment [1] was -3.6%; in experiment [2], -28.3%; in experiment [3] it was -8.85%; in experiment [4], 14.6%; in experiment [5] it was -11.8%; in experiment [6], -27.1%.

Take `CCOC(=O)NC(C(F)(F)F)(C(F)(F)F)P(=O)(OC(C)C)OC(C)C`: the growth inhibition in experiment [1] was -23%; in experiment [2] it was -11.6%; in experiment [3], -12.4%; in experiment [4] it was 31.1%; in experiment [5], 3.65%; in experiment [6], 1.65%.

For `CSC(=O)c1sc(SC)[n+](-c2ccccc2)c1O`, the growth inhibition in experiment [1] is 4.95%; in experiment [2] it was -20.2%; in experiment [3], -1%; in experiment [4] it was -5.5%; in experiment [5], -13.3%; in experiment [6] it was -7.9%.

Take `O=c1[nH]c2cc(Br)c(Br)cc2c2ccc(Br)cc12`: the growth inhibition in experiment [1] is 43%; in experiment [2], -3.8%; in experiment [3], 13.7%; in experiment [4] it was 1.3%; in experiment [5], 5.8%; in experiment [6], 5.15%.

Regarding `O=C(O)CCC(=O)Nc1ccccc1C(=O)O`, the growth inhibition is -1.15% in experiment [1]; 11.8% in experiment [2]; -8.15% in experiment [3]; 0.15% in experiment [4]; 5.6% in experiment [5]; -4.5% in experiment [6].

With `CCOC(=O)C(C(=O)CC)=P(c1ccccc1)(c1ccccc1)c1ccccc1`, the growth inhibition in experiment [1] was 3.35%; in experiment [2], 17.4%; in experiment [3], -20.1%; in experiment [4] it was -9.4%; in experiment [5] it was -9.9%; in experiment [6], 23.2%.

Regarding `Cc1ccc(OC(=O)c2ccc([N+](=O)[O-])cc2)cc1C(C)C`, the growth inhibition in experiment [1] was -15.6%; in experiment [2], -9.25%; in experiment [3], -11.7%; in experiment [4], -6.45%; in experiment [5], -10.1%; in experiment [6] it was -22%.

Take `Cc1ccc(NC(=O)Oc2ccc(C#N)cc2)cc1Cl`: the growth inhibition in experiment [1] was 9.45%; in experiment [2], 5.85%; in experiment [3], 21.1%; in experiment [4], 17.8%; in experiment [5] it was 29.8%; in experiment [6], 27.1%.

For `O=C(/C=C/c1ccc(O)cc1)OC[C@@H](O)COC1OC(CO)C(O)C(O)C1O` (stereo partly specified), the growth inhibition is -5.8% in experiment [1]; -5.05% in experiment [2]; -4.35% in experiment [3]; 6.8% in experiment [4]; 8.2% in experiment [5]; -3.65% in experiment [6].

Regarding `N=C1N(S(=O)(=O)c2ccccc2)[C@@H](Cc2ccccc2)[C@H](c2ccccc2)C1(c1ccccc1)c1ccccc1`, the growth inhibition in experiment [1] is -25.1%; in experiment [2], -7.3%; in experiment [3], 6.05%; in experiment [4] it was -29.6%; in experiment [5], -3.5%; in experiment [6], 18.2%.

With `CCc1cccc(CC)c1N=Cc1ccccc1O`, the growth inhibition in experiment [1] is 32.8%; in experiment [2], 11%; in experiment [3], 21.6%; in experiment [4], 16.1%; in experiment [5], 10.8%; in experiment [6], 19%.

As to `NCCNc1nc(NCCN)nc(N(CCN)CCN)n1`, the growth inhibition in experiment [1] is 4.85%; in experiment [2], -4.9%; in experiment [3] it was 7.6%; in experiment [4], 9%; in experiment [5], -17.3%; in experiment [6], 4.05%.

As to `Oc1ccccc1CN1CCOCC1`, the growth inhibition in experiment [1] is 22.4%; in experiment [2], 9.3%; in experiment [3], 26.9%; in experiment [4] it was 13.8%; in experiment [5], -7.2%; in experiment [6], 28.5%.

Take `CCOC(=O)C(Cc1cn(C(C)=O)c2ccccc12)P(=O)(OCC)OCC` (stereo unspecified): the growth inhibition in experiment [1] was -12.7%; in experiment [2], -21.6%; in experiment [3] it was -15.2%; in experiment [4], -1.15%; in experiment [5], 1.05%; in experiment [6], -27%.

Consider `BrCCC1CCCCCC1`, for which the growth inhibition in experiment [1] is 8.75%; in experiment [2], -5.4%; in experiment [3], 5.85%; in experiment [4], 6.05%; in experiment [5] it was -4.25%; in experiment [6], 1.3%.

Turning to `N#CC1CCCC(CBr)C1` (stereo unspecified), the growth inhibition in experiment [1] is -24.9%; in experiment [2], -43%; in experiment [3], -20.5%; in experiment [4] it was -23.7%; in experiment [5], -9.05%; in experiment [6], -26.7%.

`CCCCCCCCCCCCCCO`: the growth inhibition is 21.9% in experiment [1]; -22.8% in experiment [2]; -19.7% in experiment [3]; -54.8% in experiment [4]; 1.3% in experiment [5]; 16.9% in experiment [6].

Turning to `Cn1c(N)c(/C=C/C(=O)Oc2ccccc2)c(=O)n(C)c1=O`, the growth inhibition in experiment [1] was 49.7%; in experiment [2], 18.4%; in experiment [3] it was 16.5%; in experiment [4], 16.8%; in experiment [5], -8.8%; in experiment [6], -43.1%.

In the case of `CSc1ccc(OC(=O)Nc2cc([N+](=O)[O-])ccc2F)cc1C`, the growth inhibition was 16.6% in experiment [1]; 11.2% in experiment [2]; 16% in experiment [3]; 12.2% in experiment [4]; 28.8% in experiment [5]; 17.1% in experiment [6].

`O=c1nc2n(cc1/C=C\Br)C1CC(O)C(CO2)O1` (stereo unspecified): the growth inhibition is -51% in experiment [1]; -24.6% in experiment [2]; -24.1% in experiment [3]; 13.3% in experiment [4]; -1.5% in experiment [5]; -23.6% in experiment [6].

With `CN(C)C(=O)Nc1ccc(C#N)cc1`, the growth inhibition is 10.1% in experiment [1]; 2.3% in experiment [2]; -13.3% in experiment [3]; -25.1% in experiment [4]; -5.15% in experiment [5]; -8.2% in experiment [6].

On to `Cn1c(-c2ccc3c(c2)OCO3)cc(=O)c2ccccc21`, for which the growth inhibition in experiment [1] was -11.2%; in experiment [2], -17.6%; in experiment [3], -4.9%; in experiment [4], -4.55%; in experiment [5], 4.85%; in experiment [6], 0.6%.

As for `CCCCOC(=O)CNC(=O)c1ccc(C)c(OCc2ccccc2)c1[N+](=O)[O-]`, the growth inhibition is 0.5% in experiment [1]; -6.1% in experiment [2]; 6.1% in experiment [3]; -19.6% in experiment [4]; 20.9% in experiment [5]; -17.6% in experiment [6].

Consider `CC(c1ccccc1)N1OC1(c1ccccc1)c1ccccc1` (stereo unspecified), for which the growth inhibition in experiment [1] was 41.5%; in experiment [2], 50.4%; in experiment [3] it was 57.8%; in experiment [4] it was 22.9%; in experiment [5], 30.6%; in experiment [6], 90.1% (active).
